# In PubChem BioAssay AID827 (SRMLSC, 2007):
# The campaign covered roughly 140,000 compounds. About 1,700 (1.2%) were called active. Shown is part of a subset that was picked to be rich in actives. Values without a mark were called inactive.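 Rule for the calls: active = viability at or below a set limit, 4 SD under the median of all tested compounds (cut at about 3.7% in these data); inactive = the rest.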
# Assay: viability loss in PTEN-deleted colon tumor cells – cell-based, HCT116, CellTiter-Glo, primary screen (AID 827);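 note: PTEN knockout HCT116 line with beta catenin targeted HCT116 as companion control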
# Conditions: HCT116 PTEN-null viability, 60 h, at 10 µM, active compounds read low
row,SMILES,viability
1,O=C(O)C1CC(=O)N(Cc2cccnc2)C1 (stereo not drawn),100%
2,O=C(CCCN1C(=O)c2cccc3cccc(c23)C1=O)N1CCN(Cc2ccc3c(c2)OCO3)CC1,89.4%
3,Cc1ccc(/C=C/C(=O)Nc2cc(S(=O)(=O)N3CCCCCC3)ccc2OCC(F)(F)F)o1,75.3%
4,O=C(/C=C/c1ccc(Cl)cc1Cl)c1cccnc1,0.59% (active)
5,O=C(NNc1c2ccccc2nc2ccccc12)c1cc2ccccc2cc1O,2.39% (active)
6,COc1ccccc1OCC(=O)OCn1c(SC)nnc(C)c1=O,98.3%
7,Cc1cccc(C)c1NC(=O)C(c1ccccc1)N1CC(=O)Nc2ccccc21 (stereo not drawn),66%
8,Cc1[nH]n(-c2cccc(Cl)c2)c(=O)c1/C=N/n1c(C)nc2ccccc2c1=O,89.2%
9,Cn1cc([N+](=O)[O-])c(C(=O)Nc2ccc3c(c2)OCCO3)n1,3.52% (active)
10,Cc1ccc(C2=N/C(=C\c3ccc(OS(=O)(=O)c4ccc(C)cc4)cc3)C(=O)O2)cc1,92.6%
11,CCn1c(=O)cc(SCC(=O)NCCC2=CCCCC2)c2ccccc21,91.3%
12,CC(=O)NC(C)c1nc2ccccc2n1Cc1ccccc1F (stereo not drawn),102%
13,CC(=O)NC1=NN(C(C)=O)C(C)(CCS(=O)(=O)c2ccc(Cl)c(Cl)c2)S1 (stereo not drawn),94.7%
14,COc1cccc(NC(=O)c2ccc(Cn3cc([N+](=O)[O-])cn3)o2)c1,86.8%
15,O=C1NC(c2ccccc2)CCC1(Cl)Cl (stereo not drawn),95.3%
16,Cc1cccc(OCC(=O)NC(=S)Nc2ccccc2N2CCOCC2)c1,99.9%
17,Cc1nn(Cc2ccccc2)c(C)c1C(=O)NCCN1C(=O)S/C(=C\c2ccc(F)cc2)C1=O,97.4%
18,COc1cccc(NC(=O)Cc2ccc(C)cc2)c1,113%
19,O=C(CN1C(=O)NC2(CCCCCC2)C1=O)NCc1cccs1,102%
20,COc1ccc(C(CCNCc2ccccc2F)c2ccc(F)cc2)cc1 (stereo not drawn),10.1%
21,COc1ccc(CC(=O)N/N=C(\C)c2ccccn2)cc1,4.88%
22,O=C(Nc1ccc2c(c1)OCCO2)c1cnccn1,97.3%
23,Cc1ccc2sc(NNC(=O)c3ccc4c(c3)OCCO4)nc2c1C,68.3%
24,CC(Nc1nc(N2CCCC2)nc2ccccc12)c1ccccc1 (stereo not drawn),2.77% (active)

row,SMILES,viability
1,Cc1cc(C)c2nc3nc(C)cc(C)c3c(N)c2c1,2.26% (active)
2,O=C(O)c1cccc(S(=O)(=O)Nc2ccc(O)cc2Sc2nc3ccccc3s2)c1,94%
3,O=C(Cc1ccccc1)Nc1cccc(C(=O)N/N=C/c2ccco2)c1,92.6%
4,CCCC(O)(CCC)C(=O)NN(C(=O)CCl)c1cccc(C)c1,32.7%
5,COc1ccc(C(=O)CSc2nnc(NC(=O)C3CC(=O)N(c4cccc(OC)c4)C3)s2)cc1 (stereo not drawn),94.8%
6,Cc1cc(Br)ccc1NC(=O)C1CCCO1 (stereo not drawn),97.1%
7,O=[N+]([O-])c1ccc(C=Nc2ccc(Cl)cc2Cl)s1,2.41% (active)
8,c1ccc2c(c1)CSc1sccc1C2=C1CCNCC1,4.26%
9,O=C(CSc1nc2ccc([N+](=O)[O-])cc2[nH]1)c1ccc(Cl)cc1,103%
10,Cc1nc(-c2ccccc2)sc1C(=O)/C=C/c1ccccc1,6.16%
11,Cc1cc(F)ccc1S(=O)(=O)N1CCCOC1CNC(=O)C(=O)NCCC1=CCCCC1 (stereo not drawn),93.5%
12,COc1cccc(/C=N\NC(=O)C2=NNC(=O)C2C)c1O (stereo not drawn),48.4%
13,Cc1cccc(C(=O)OCC(=O)Nc2sc3c(c2C#N)CCC3)c1,95.8%
14,CCCC(=O)Nc1ccc(C(=O)N/N=C/c2ccc[nH]2)cc1,80.1%
15,Cc1ccc(/C=N\n2c(-c3ccccc3)n[nH]c2=S)s1,109%
16,Cc1ccc(Oc2cc(NC(=O)CCCn3nc(C)c([N+](=O)[O-])c3C)cc([N+](=O)[O-])c2)cc1,71.1%
17,CC(C)(C)CC(C)(C)NCC(O)COCCOc1ccc(Br)cc1 (stereo not drawn),1.74% (active)
18,CCC(C)(NC(=O)c1ccccn1)C(=O)NC1CCCCC1 (stereo not drawn),105%
19,O=C1C2C3C=CC(C4CC34)C2C(=O)N1c1nccs1 (stereo not drawn),101%
20,COc1cccc2cc(C(=O)N(C)C)c(=O)oc12,1.64% (active)
21,COc1cc(/C=N\NC(=O)CNC(=O)c2cccc([N+](=O)[O-])c2)ccc1O,98.5%
22,O=C(CC(O)(C(F)(F)F)C(F)(F)F)Nc1ccc(Cl)c(Cl)c1,2.05% (active)
23,COC(=O)C(NC(=O)c1ccc(OC)cc1)(Nc1ncc(S(=O)(=O)c2ccc([N+](=O)[O-])cc2)s1)C(F)(F)F (stereo not drawn),72.2%
24,CCCCCNC(=O)c1cccnc1SCC(=O)Nc1ccccc1OC,91.1%

row,SMILES,viability
1,C/C(=N/NC(=O)C1COc2ccccc2O1)c1ccco1 (stereo not drawn),96.5%
2,O=C(c1c(Cl)nc2sccn12)N1CCCc2ccccc21,81.7%
3,COc1ccc(-c2cc(C(=O)NC(Cc3c[nH]c4ccccc34)C(=O)O)c(C)o2)cc1OC (stereo not drawn),99.7%
4,CCCCc1nc(NCc2ccccc2)c(C#N)c2c1CCCC2,82.1%
5,CCCCCCc1cc2cc(-c3nnc(-c4ccccc4)o3)c(=O)oc2cc1O,1.84% (active)
6,CCCCc1nc(NCCN)c(C#N)c2c1CSC(C)(C)C2,2.15% (active)
7,COc1ccccc1NC(=O)CCCc1c[nH]c2ccccc12,92.8%
8,CCCCCC(=O)NC(=S)NNC(=O)c1ccc([N+](=O)[O-])cc1,37.4%
9,O=C(/C=C/c1ccccc1)c1ccccc1O,83.3%
10,CCCc1cc(=O)[nH]c(SCC(=O)N2CCN(S(=O)(=O)c3ccc(C)cc3C)CC2)n1,93%
11,Cc1ccc(C)c(NC(CC(=O)c2ccccc2)C(=O)OCC(=O)c2cccs2)c1 (stereo not drawn),85%
12,O=C(NCCN1CCN(Cc2ccccc2)CC1)c1cc2c(=O)[nH]c3ccccc3c2s1,2.62% (active)
13,CC(C)(C)C1CCC(OC(=O)CCC(=O)Nc2ccccc2)CC1 (stereo not drawn),87%
14,CC(C)(C)c1ccc(C(=O)CSc2ncn[nH]2)cc1,94.8%
15,CSc1nc(C)cc(SC(C(C)=O)C(=O)Nc2ccccc2)n1 (stereo not drawn),88.1%
16,C=CCNC(=S)NNC(=O)c1ccc(Br)o1,94.9%
17,O=[N+]([O-])c1c(NCCO)cc(Sc2nc3ccccc3s2)c2nonc12,1.48% (active)
18,CCN(CC)c1ccc(S(=O)(=O)N2CCOCC2)cc1NC(=O)CSc1cccc[n+]1[O-],93.9%
19,S=C(NCc1ccc(Cl)cc1)NC12CC3CC(CC(C3)C1)C2,2.95% (active)
20,Cc1nc(NCCN)c(C#N)c2c1COC(C)(C)C2,101%
21,N#Cc1ccc(C(=O)Nc2nc(-c3cccs3)c(C(=O)C(F)(F)F)s2)cc1,40.3%
22,Cn1c(C(=O)NCCN2CCc3ccccc3C2)cc2c(=O)[nH]c3ccccc3c21,75.8%
23,Cc1[nH]c2ccccc2c1C(=O)COC(=O)C(C)C,112%
24,COc1ccc(CC(=O)Nc2ccc(-c3nnc(-c4ccc(C)cc4)o3)cc2)cc1,2.56% (active)

row,SMILES,viability
1,COc1cccc(/C=N/Nc2ncc(C(F)(F)F)cc2Cl)c1O,2.37% (active)
2,Cc1[nH]n(-c2ccc(Cl)cc2)c(=O)c1/C=N/n1c(C)nc2ccccc2c1=O,33.6%
3,CC(C)CC[n+]1ccn(C2=C([O-])c3ccccc3C(=O)/C2=N\S(=O)(=O)c2ccccc2)c1,3.35% (active)
4,CCN(CC)CCn1c(/N=C/c2cc(Br)ccc2O)nc2ccccc21,94%
5,C=CCNC(=O)COC(=O)c1ccccc1C(=O)N(C)C1CCCCC1,92.8%
6,CC(=O)N1CCN(c2cccc(C)c2C)CC1,98%
7,Cc1nn(C)c(C(=O)NNC(=S)NC2CCCCC2)c1Cl,95.4%
8,OCCCN1c2ccccc2Nc2nnc(-c3ccccc3)cc21,53.1%
9,C/C(=N/NS(=O)(=O)c1ccccc1)c1ccc(NC(=O)C(F)(F)F)cc1,96.4%
10,O=C(COc1ccc(/C=N/NC(=O)c2ccc(O)cc2)cc1)Nc1ccc([N+](=O)[O-])cc1,60.2%
11,O=C(Nc1ccccc1F)c1ccccc1-c1ccccc1,87%
12,COc1ccc(Nc2cc(C)nc(-n3nc(C)cc3C)n2)cc1,18.6%
13,O=C(O)c1ccccc1-c1ccccc1C(=O)Nc1cccc2ccccc12,96%
14,Cc1cc(C)cc(OCC(=O)Nc2nc3ccc([N+](=O)[O-])cc3s2)c1,103%
15,Cc1cc(Cl)ccc1NC(=S)N1CCC(C(N)=O)(N2CCCCC2)CC1,88.6%
16,Cc1nc2ccccc2cc1O,103%
17,CC(CC(=O)Nc1cc(C(F)(F)F)ccc1Cl)c1ccccc1 (stereo not drawn),51.3%
18,CSc1nc2ccccc2cc1/C=C(\C#N)c1ccc(Cl)cc1Cl,3.51% (active)
19,COCCCNC(=O)Cn1cc(/C=C(\C#N)C(=O)N2CCN(c3ccccc3)CC2)c2ccccc21,86.2%
20,CCOc1ccc2nc(Cl)c(C3CC(c4ccccc4)=NN3C(=O)c3cccs3)cc2c1 (stereo not drawn),1.17% (active)
21,CN1CCN(CC(=O)Nc2sc3c(c2C#N)CCC(C(C)(C)C)C3)CC1 (stereo not drawn),3.39% (active)
